Four compounds from PubChem BioAssay can be followed below.

Experiment [1] can be described thus: liver-stage malaria parasite growth inhibition, primary screen, cell-based, HepG2, luciferase luminescence, HepG2 viability (AID 624349; in the data active means parasite load remaining mostly below about 12%, no sharp cut-off; inactive means mostly above about 10%;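 further: 100% = mean of DMSO negative control wells on the same plate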). To be noted: P. berghei liver stage in HepG2, luciferase luminescence, concentration not given here; parasite load remaining: stronger effect = lower value; viability: measured here: HepG2 viability without parasites.
Experiment [2] is described as follows: Cy5 fluorescence interference with SSB-bound oligo, artefact control for HCV NS3 helicase inhibitor project, biochemical, NIH Clinical Collection, E. coli SSB (AID 743268; call rule not given here).
Experiment [3] has as its system Hepatitis C virus NS3 helicase. Description: HCV NS3 helicase inhibitors, primary screen, biochemical, fluorescence polarization, NIH Clinical Collection (AID 743270; call rule not given here). To be noted: NS3 helicase binding to Cy5-dT15 DNA, stronger effect = higher value, concentration not given here. Background: Fluorescence polarisation rises when a labelled molecule tumbles more slowly, as on binding a larger partner.

Experiment [4] has as its target Single-stranded DNA-binding protein (Escherichia coli (strain K12)) (UniProt P0AGE0). As to the kind of experiment: E. coli SSB displacement from DNA, counter-screen for HCV NS3 helicase inhibitor project, biochemical, fluorescence polarization, NIH Clinical Collection (AID 743271; in the data active means inhibition above about 28%). To be noted: stronger effect = higher value, concentration not given here.
Experiment [5] can be described thus: fluorescence interference in NS3h assay format, artefact control for HCV NS3 helicase inhibitor project, biochemical, NIH Clinical Collection (AID 743272; call rule not given here;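 further: HCV NS3 helicase with a Cy5 labelled single stranded DNA probe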). To be noted: fluorescence interference counterscreen, stronger effect = lower value. For orientation: Counterscreens check selectivity or assay interference.
The nature of experiment [6]: modulation of C. elegans fzo-1 (AID 1259413; call rule not given here;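 further: fzo-1 mutant C. elegans worms in liquid wells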). Conditions: C. elegans fzo-1 modulator screen, mean read-out; stronger effect = higher value.
Experiment [7] can be described thus: sensitizers of A549 cells to miR-34 induction, primary screen, imaging, A549 dox-inducible miR-34, nuclei and caspase counts (AID 1347080;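 active means compounds whose cell count with miR-34 switched on is under 0.7 times the count with it off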). Conditions: A549 miR-34 inducible, Hoechst nuclei count, 48 h.
Experiment [8] is described as follows: viability rescue of complex I mutant cybrids, primary screen, cell-based, galactose medium, ATP luminescence (AID 1645843;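 active means z-score of at least 1.8 in each of two replicates, scored against plate mean and spread of sample wells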;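 further: positive z means more ATP and so rescue of galactose-driven cybrid death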). Conditions: complex I mutant cybrid cells, 72 h, stronger effect = higher value.
The next experiment relates to F380Y. Description: modulators of BK channel variants, profiling panel, selectivity assay, cell-based, U2OS BacMam, thallium flux, beta subunits (AID 1259406).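 Further: initial slope of Thallos dye fluorescence rise after thallium is added; log ratio against the mean of 0.3% DMSO vehicle wells on the same plate.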 To be noted: at 30 µM.
The subject of the next experiment is F380Y/beta1. The description is as above. Conditions: at 30 µM.
The test system of a further experiment is F380Y/beta2Delta. Described as above. To be noted: at 30 µM.
The test system of the next experiment is F380Y/beta4. Described as above. Conditions: at 30 µM.
For experiment [9], the target named is Calcium-activated potassium channel subunit alpha-1 (Homo sapiens) + Leucine-rich repeat-containing protein 26 (Homo sapiens) (UniProt Q12791+Q2I0M4). The description is as above. Conditions: F380Y/Slo1WT/gamma1, at 30 µM.
For a further experiment, the system named is R275C. The experiment is described as above. To be noted: at 30 µM.
The subject of another experiment is R275C/beta1. The experiment is described as above. To be noted: at 30 µM.
The test system of the next experiment is R275C/beta2Delta. The description is as above. Conditions: at 30 µM.
The test system of a further experiment is R275C/beta4. Described as above. To be noted: at 30 µM.
Another experiment relates to R275C/Slo1WT/beta2. The experiment is described as above. Conditions: at 30 µM.
A short description of experiment [10]: survival rescue of mitochondrial mutant cells in low glucose, primary screen, MELAS cybrids, Rieske KO mouse fibroblasts, CellTiter-Glo (AID 1508586;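 active means mean z-score across replicates of 1.96 or higher in either the MELAS or the Rieske mutant cell line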;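 further: z relative to plate mean and SD of compound and empty wells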). On the technique in general: In ATP-based viability assays light output follows the ATP content of the culture.
[11] abbreviates: stronger effect = lower value, cell number ratio, induced over uninduced.
Where [12] appears, read: measured here: relative caspase fold change +Dox/-Dox.
[13] abbreviates: measured here: total cells with miR-34 induction, stronger effect = lower value.
[14] abbreviates: measured here: total cells without miR-34 induction.
The mark [15] stands for this setting: MELAS cybrid survival, CellTiter-Glo 48 h, stronger effect = higher value.
The mark [16] stands for this setting: Rieske KO mouse fibroblast survival, CellTiter-Glo 72 h.

Values joined by “and” are separate entries in the source; they are usually repeats but may differ in a detail not shown here. Equal values may be shown once. Active and inactive are the calls of the source.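 How the source made its calls, unless noted: active means thallium flux through the channel raised or lowered by more than 3 SD from vehicle-only wells, actives on both sides; inactive means the rest.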

Calcium-activated potassium channel subunit alpha-1 (Homo sapiens) + Leucine-rich repeat-containing protein 26 (Homo sapiens), sequence (Q2I0M4 whole entry, looked up, one chain of several): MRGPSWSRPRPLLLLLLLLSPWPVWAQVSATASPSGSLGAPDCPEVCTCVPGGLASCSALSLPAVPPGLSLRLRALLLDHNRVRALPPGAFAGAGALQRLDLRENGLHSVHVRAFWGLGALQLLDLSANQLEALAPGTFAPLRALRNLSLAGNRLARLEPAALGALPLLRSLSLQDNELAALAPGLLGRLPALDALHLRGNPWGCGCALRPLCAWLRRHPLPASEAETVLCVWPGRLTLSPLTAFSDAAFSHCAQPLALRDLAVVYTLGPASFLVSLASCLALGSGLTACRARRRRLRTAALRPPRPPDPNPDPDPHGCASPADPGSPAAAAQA

As usually defined, the viability is a read-out of living cells in per cent, often relative to untreated cells. As a reminder, the inhibition is the drop in the measured response relative to a control, in per cent. As for `CCCCC(=O)OC1(C(=O)CO)CCC2C3CCC4=CC(=O)CCC4(C)C3C(O)CC21C` (stereo not drawn), the parasite load remaining in [1] is 89.7% (inactive). For the same compound, the viability in experiment [1] stood at 100%. Further, the fluorescence ratio in [2] is 1.04 (inactive); in experiment [5], 1.01 (inactive). For the same compound, the inhibition in experiment [3] is -5.91% (inactive); in [4], -5.05% (inactive). In addition, the mean signal in [6] was 256 (inactive). For the same compound, the fold change in [7] (setting [11]) is 0.983 (inactive); in [7] (setting [12]), 2.66. For the same compound, the cell count is 6880 in experiment [7] (setting [13]) and 7000 in experiment [7] (setting [14]). Moreover, in [8], the z-score was 0.245 (inactive). Moreover, the log fold change Tl+ flux in the experiment on F380Y is -0.858 (active); with F380Y/beta1, -0.315 (active); in the experiment with F380Y/beta2Delta, -0.396 (active); in the experiment with F380Y/beta4 it was -0.379 (active); in experiment [9] it was -0.495 (active); with R275C, 0.0146 (inactive). The log fold change Tl+ flux in the experiment with R275C/beta1 was 0.44 (active); in the experiment on R275C/beta2Delta, 0.266 (active); with R275C/beta4, 0.327 (active); with R275C/Slo1WT/beta2, -0.00582 (inactive).
Regarding `Cc1nnc(SCC2=C(C(=O)O)N3C(=O)C(NC(=O)Cn4cnnn4)C3SC2)s1` (stereo not drawn), the parasite load remaining in experiment [1] was 65.6% (inactive). Also, the viability in [1] came out at 110%. In addition, the mean signal in experiment [6] is 235 (inactive). Moreover, the fold change in [7] (setting [11]) is 0.923 (inactive); in [7] (setting [12]), 1.36. For the same compound, the cell count worked out at 10000 in experiment [7] (setting [13]) and 10800 in [7] (setting [14]). In addition, the z-score in experiment [8] was -0.49 (inactive). For the same compound, the log fold change Tl+ flux in the experiment on F380Y was -0.00444 (inactive); in the experiment with F380Y/beta1, -0.0723 (inactive); with F380Y/beta2Delta, 0.025 (inactive); with F380Y/beta4, 0.028 (inactive); in experiment [9] it was 0.00509 (inactive); with R275C, 0.00777 (inactive). The log fold change Tl+ flux with R275C/beta1 is 0.00195 (inactive); with R275C/beta2Delta, 0.0237 (inactive); in the experiment on R275C/beta4 it was -0.0318 (inactive); in the experiment with R275C/Slo1WT/beta2 it was 0.0155 (inactive).
Consider `COc1ccnc(CS(=O)c2nc3cc(OC(F)F)ccc3[nH]2)c1OC` (stereo not drawn), for which the parasite load remaining in experiment [1] was 94.6% (inactive). In [1], the viability turned out to be 75.5%. Besides, the fluorescence ratio in experiment [2] is 1.07 (inactive); in experiment [5], 1.05 (inactive). The inhibition in [3] is -2.77% (inactive); in experiment [4], 1.44% (inactive). The mean signal in [6] is 243 (inactive). The values for the fold change in experiment [7] (setting [11]) and in experiment [7] (setting [12]) were 0.937 (inactive) and 1.32, respectively. For the same compound, the cell count was found to be 9070 in experiment [7] (setting [13]) and 9680 in experiment [7] (setting [14]). Also, the z-score in [10] (setting [15]) was 1.33 (inactive); in [10] (setting [16]), 0.907; in experiment [8], 0.63 (inactive). The log fold change Tl+ flux in the experiment on F380Y is -0.000729 (inactive); in the experiment on F380Y/beta1, -0.0068 (inactive); with F380Y/beta2Delta, 0.0285 (inactive); in the experiment on F380Y/beta4 it was -0.0379 (inactive); in experiment [9], 0.0336 (inactive); in the experiment on R275C it was -0.0182 (inactive). Also, the log fold change Tl+ flux in the experiment on R275C/beta1 was 0.0487 (inactive); with R275C/beta2Delta, 0.0404 (inactive); in the experiment with R275C/beta4, -0.00392 (inactive); in the experiment on R275C/Slo1WT/beta2, -0.00592 (inactive).
On to `C=CCc1ccc(O)c(-c2ccc(O)c(CC=C)c2)c1`, for which the parasite load remaining in experiment [1] is 18.8% (inactive). In experiment [1], the viability was determined as 70.3%. For the same compound, the fluorescence ratio in experiment [2] and in [5] was 0.94 (inactive) in each case. In addition, the inhibition in experiment [3] was 5.94% (inactive); in [4], 5.29% (inactive). Besides, the mean signal in [6] was 216 (inactive). Moreover, the fold change in experiment [7] (setting [11]) is 0.989 (inactive) and 0.916 (inactive); in experiment [7] (setting [12]), 1.37 and 0.714. Besides, the cell count was 8192 and 9270 in experiment [7] (setting [13]); 8280 and 10100 in experiment [7] (setting [14]). In addition, the z-score was -0.24 (inactive) in [10] (setting [15]), 0.74 in experiment [10] (setting [16]) and -1.87 (inactive) in experiment [8]. Besides, the log fold change Tl+ flux in the experiment on F380Y is 0.306 (active); with F380Y/beta1, 0.643 (active); in the experiment on F380Y/beta2Delta, 0.34 (active); in the experiment with F380Y/beta4 it was 0.501 (active); in [9], 0.418 (active); in the experiment with R275C it was 0.0538 (inactive). The log fold change Tl+ flux in the experiment with R275C/beta1 was 0.387 (active); in the experiment on R275C/beta2Delta, 0.524 (active); in the experiment on R275C/beta4, 0.697 (active); in the experiment on R275C/Slo1WT/beta2, 0.149 (active).
